The target in test [1] is mouse Estrogen Receptor alpha (Era), Esr1 (gene 13982) (UniProt P19785). Put plainly: NVS_NR_mERa: NovaScreen (NVS) Nuclear Receptor Binding Assay for mouse Estrogen Receptor alpha (Era) (AID 2283378).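 Further: hit means loss of bound radioligand signal relative to DMSO.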 The method, boiled down: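 Extracted mouse Era incubated with tritiated or iodinated radioligand plus test chemical, 18 h. Bound fraction separated on filters, counted by scintillation. DMSO = negative control/baseline; duplicate single-point at 25 uM, then concentration-response follow-up.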

For test [2], the target named is Estrogen receptor (Homo sapiens) (UniProt P03372). The test can be described thus: OT_ERa_GFPERaERE_0480: Odyssey Thera (OT) 8-hour HeLa Transcription Induction Assay for Estrogen Receptor (AID 2283381; active means hit-call score of the fitted dose curve at least 0.9, where 1 is the maximum; inactive means score below 0.9). The method, boiled down:
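Cells (HeLa) receive compound; after 8 h, reporter fluorescence is imaged and quantified by high-content analysis. Gain-of-signal relative to DMSO gives the endpoint.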

Test [3] shares this target. The test can be described thus: OT_ERa_GFPERaERE_0120: Odyssey Thera (OT) 2-hour HeLa Transcription Induction Assay for Estrogen Receptor (AID 2283382). The method, boiled down:
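Measures ESR1 pathway reporter gain-of-signal in HeLa cells after a 2-hour treatment, detected as fluorescent protein induction by microscopy, DMSO as baseline.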

Test [4] deals with Bile acid receptor (Homo sapiens) (UniProt Q96RI1). Put plainly: OT_FXR_FXRSRC1_0480: Odyssey Thera (OT) 8-hour HEK293T Protein-Complementation Assay for Farnesoid X receptor/SRC-1 Co-activator (AID 2283383). The method, boiled down: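 Co-activator recruitment to FXR was measured in living HEK293T cells, where interaction of the two fused partners restored an active fluorescent reporter. Signal gain after 8 h treatment was referenced to DMSO.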

For test [5] the target is unchanged. Put plainly: OT_FXR_FXRSRC1_1440: Odyssey Thera (OT) 24-hour HEK293T Protein-Complementation Assay for Farnesoid X receptor/SRC-1 Co-activator (AID 2283384). The method, boiled down: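 Cell-based binding reporter: interaction of FXR with SRC-1 brings reporter fragments together, giving a fluorescence signal read 24 h after dosing of HEK293T cells.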
Test [6] deals with Retinoic acid receptor RXR-alpha (Homo sapiens) (UniProt P19793). Put plainly: OT_NURR1_NURR1RXRa_0480: Odyssey Thera (OT) 8-hour HEK293T Protein Complementation Assay for Nurr1/retinoid X receptor (RXR) (AID 2283385). The method, boiled down:
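Compounds are applied to HEK293T cells carrying Nurr1 and RXRα linked to reporter fragments. After 8 h, fluorescence intensity reports heterodimer formation, with DMSO as baseline.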

Test [7] has the same target. The test can be described thus: OT_NURR1_NURR1RXRa_1440: Odyssey Thera (OT) 24-hour HEK293T Protein Complementation Assay for Nurr1/retinoid X receptor (RXR) (AID 2283386). The method, boiled down: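 Measured as fluorescence from a reconstituted split reporter, this 24 h HEK293T complementation assay scores compound-induced gain of Nurr1/RXRα association relative to DMSO.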

Test [8] has as its target Peroxisome proliferator-activated receptor gamma (Homo sapiens) (UniProt P37231). Put plainly: OT_PPARg_PPARgSRC1_0480: Odyssey Thera (OT) 8-hour Protein-Complementation Assay for Peroxisome Proliferator-activated Receptor Gamma / SRC-1 Co-activator (AID 2283387).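 Further: nuclear to cytoplasmic split Venus YFP fluorescence ratio reporting PPARg SRC-1 interaction.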 The method, boiled down:
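Split-YFP (IFP1/IFP2) PPARg/SRC-1 reporter, HEK293T, 37 °C, 5% CO2; 8 h compound; formaldehyde fix + Draq5; high-content imaging, N/C ratio, ≥350 cells/image, positive direction vs DMSO.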

Test [9] shares this target. The test can be described thus: OT_PPARg_PPARgSRC1_1440: Odyssey Thera (OT) 24-hour Protein-Complementation Assay for Peroxisome Proliferator-activated Receptor Gamma/ SRC-1 Co-activator (AID 2283388).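 Further: nuclear to cytoplasmic ratio of reconstituted Venus YFP fluorescence in fixed imaged cells.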 The method, boiled down: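 Protein-fragment complementation between PPARg and coactivator SRC-1 was measured by fluorescence imaging in transiently transfected HEK293T cells after 24 h treatment. Signal was quantified as N/C ratio in the 488 nm channel, with DMSO as negative control.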

The nature of test [10]: CEETOX_H295R_CORTIC: CeeTox H295R High-throughput Steroidogenesis Assay for Corticosterone (CORTIC) (AID 2283437; active means hit-call score of the fitted dose curve at least 0.9, where 1 is the maximum; inactive means score below 0.9;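 further: corticosterone secreted into medium quantified by mass spectrometry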). The conditions noted are these: actives raise or lower the signal. The method, boiled down: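 Corticosterone secreted into medium is measured by reverse-phase HPLC with tandem MS following liquid-liquid extraction. Cells are forskolin-stimulated (10 uM, 48 h) before 48 h test exposure; activity fitted in both directions against DMSO.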

For test [11], the target named is Agonist Androgen Response Element (ARE), AR (gene 367) (UniProt P10275). Put plainly: OT_AR_ARELUC_AG_1440: Odyssey Thera (OT) 24-hour CHO-K1 Luciferase Assay for Agonist Androgen Response Element (ARE) (AID 2283379). The method, boiled down:
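Agonist mode, 24 h exposure in CHO-K1 ARE-luciferase cells; values reflect luminescence induction over vehicle.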

The target of test [12] is Estrogen receptor beta (Homo sapiens) (UniProt Q92731). Put plainly: OT_ER_ERbERb_1440: Odyssey Thera (OT) 24-hour HEK293T Protein-Complementation Assay for Estrogen Receptor-beta/-beta Homodimer (AID 2283380).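 Further: fluorescence gain from ER beta LBD homodimer complementation read by laser scanning cytometry; scored as signal increase over DMSO baseline for both agonists and antagonists.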 The method, boiled down:
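Fluorescence increase, nuclear for agonists or whole-cell for antagonists, relative to DMSO vehicle, quantified by laser scanning cytometer after fixation and Draq5 staining. Readout from 24 h treatment of HEK293T cells carrying complementation-paired ER beta LBD (aa 310-547).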

For test [13], the target named is human Norepinephrine Transporter (NET), SLC6A2 (gene 6530) (UniProt P23975). Put plainly: NVS_TR_hNET: NovaScreen (NVS) Transporter Assay for human Norepinephrine Transporter (NET) (AID 2283377).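 Further: cell-free membrane protein extracted from CHO cells expressing human NET; displacement of radioligand from human NET seen as loss of scintillation signal.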 The method, boiled down:
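Scintillation counts of filter-retained radioligand served as the readout, taken 1 h post-dosing in a cell-free CHO-derived system. Test chemicals ran first at 25 uM in duplicate; confirmed hits were retested across concentrations.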

A short description of test [14]: CEETOX_H295R_11DCORT: CeeTox H295R High-throughput Steroidogenesis Assay for 11-Deoxycortisol (11DCORT) (AID 2283432; active means hit-call score of the fitted dose curve at least 0.9, where 1 is the maximum; inactive means score below 0.9). Conditions: actives raise or lower the signal. The method, boiled down:
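Steroidogenesis in human H295R cells: 48 h chemical exposure after forskolin priming, 11-deoxycortisol measured by LC-MS/MS.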

Test [15] can be described thus: CEETOX_H295R_OHPREG: CeeTox H295R High-throughput Steroidogenesis Assay for OH-Pregnenolone (OHPREG) (AID 2283434; active means hit-call score of the fitted dose curve at least 0.9, where 1 is the maximum; inactive means score below 0.9). The conditions noted are these: actives raise or lower the signal. The method, boiled down: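 Hormone levels in spent medium were measured by tandem mass spectrometry following liquid-liquid extraction. Cells (H295R) had been forskolin-stimulated (10 uM, 48 h) before a 48 h chemical exposure at 0.1% DMSO, with activity fitted in both directions against DMSO.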

The nature of test [16]: CEETOX_H295R_OHPROG: CeeTox H295R High-throughput Steroidogenesis Assay for OH-Progesterone (OHPROG) (AID 2283435; active means hit-call score of the fitted dose curve at least 0.9, where 1 is the maximum; inactive means score below 0.9). Conditions: actives raise or lower the signal. The method, boiled down:
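Secreted 17alpha-hydroxyprogesterone is read by tandem MS from media of forskolin-primed H295R cells dosed with chemical for 48 h. Activity is fitted in both directions against DMSO baseline; cytotoxic concentrations are re-tested diluted.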

Test [17] is described as follows: CEETOX_H295R_CORTISOL: CeeTox H295R High-throughput Steroidogenesis Assay for Cortisol (AID 2283438; active means hit-call score of the fitted dose curve at least 0.9, where 1 is the maximum; inactive means score below 0.9;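 further: cortisol secreted into medium quantified by LC-MS/MS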). The conditions noted are these: actives raise or lower the signal. The method, boiled down: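 Human adrenocortical H295R cells (passage ≤10) received test chemicals for 48 h after forskolin priming. Secreted cortisol was measured by LC-MS/MS.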
Test [18] in a line: CEETOX_H295R_DOC: CeeTox H295R High-throughput Steroidogenesis Assay for DOC (AID 2283439; active means hit-call score of the fitted dose curve at least 0.9, where 1 is the maximum; inactive means score below 0.9). Conditions: actives raise or lower the signal. The method, boiled down: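 Secreted DOC was quantified from H295R media by HPLC-MS/MS after 48 h chemical exposure following 48 h forskolin (10 uM) prestimulation. Values were fitted in both directions relative to DMSO, the negative control and baseline.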

Test [19] in a line: CEETOX_H295R_ESTRADIOL: CeeTox H295R High-throughput Steroidogenesis Assay for Estradiol (AID 2283440; active means hit-call score of the fitted dose curve at least 0.9, where 1 is the maximum; inactive means score below 0.9;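 further: estradiol secreted into medium quantified by LC-MS/MS after dansyl derivatisation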). The conditions noted are these: actives raise or lower the signal. The method, boiled down:
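Estradiol secreted into the medium was measured by tandem mass spectrometry after liquid-liquid extraction and dansylation. Human H295R cells had been forskolin-primed (10 uM, 48 h) before a 48 h chemical exposure with 0.1% DMSO.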

A short description of test [20]: CEETOX_H295R_ANDR: CeeTox H295R High-throughput Steroidogenesis Assay for Androstenedione (ANDR) (AID 2283436; active means hit-call score of the fitted dose curve at least 0.9, where 1 is the maximum; inactive means score below 0.9;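 further: human H295R adrenal cells exposed for 48 h with androstenedione measured in medium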). Conditions: actives raise or lower the signal. The method, boiled down: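 Read-out is androstenedione secreted into medium, measured by tandem mass spectrometry after liquid-liquid extraction. Cells were H295R, dosed for 48 h per modified OECD 456; activity fitted in both directions relative to DMSO.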

Structures are written as SMILES. Where “and” joins values, the source holds several entries; their conditions need not be identical. Identical values can stand only once. Records with an inconclusive call do not appear. Where a structure was tested more than once in an assay, its records may differ in their call. Calls of active or inactive are those of the source. How the source made its calls, unless noted: active means hit-call score of the fitted dose curve at least 0.9, where 1 is the maximum; inconclusive means response in the unintended direction; inactive means score below 0.9.

A word on the AC50: it is the midpoint of the concentration-response curve, whichever way the signal moves.

Retinoic acid receptor RXR-alpha (Homo sapiens), sequence (P19793 whole entry, looked up, the tested form may be a part): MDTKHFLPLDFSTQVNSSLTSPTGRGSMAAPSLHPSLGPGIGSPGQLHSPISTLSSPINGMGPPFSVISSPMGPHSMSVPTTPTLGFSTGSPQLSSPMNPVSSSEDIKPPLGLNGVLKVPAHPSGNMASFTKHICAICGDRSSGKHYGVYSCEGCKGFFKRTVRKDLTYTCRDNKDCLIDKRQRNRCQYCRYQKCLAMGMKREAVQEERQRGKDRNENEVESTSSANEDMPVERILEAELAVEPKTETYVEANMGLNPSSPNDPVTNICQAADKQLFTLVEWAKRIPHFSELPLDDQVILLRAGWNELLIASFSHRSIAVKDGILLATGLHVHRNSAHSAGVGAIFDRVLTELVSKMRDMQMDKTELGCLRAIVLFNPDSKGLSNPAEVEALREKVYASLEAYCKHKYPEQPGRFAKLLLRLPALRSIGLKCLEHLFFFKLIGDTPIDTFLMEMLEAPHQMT
mouse Estrogen Receptor alpha (Era), Esr1 (gene 13982), sequence (P19785 whole entry, looked up): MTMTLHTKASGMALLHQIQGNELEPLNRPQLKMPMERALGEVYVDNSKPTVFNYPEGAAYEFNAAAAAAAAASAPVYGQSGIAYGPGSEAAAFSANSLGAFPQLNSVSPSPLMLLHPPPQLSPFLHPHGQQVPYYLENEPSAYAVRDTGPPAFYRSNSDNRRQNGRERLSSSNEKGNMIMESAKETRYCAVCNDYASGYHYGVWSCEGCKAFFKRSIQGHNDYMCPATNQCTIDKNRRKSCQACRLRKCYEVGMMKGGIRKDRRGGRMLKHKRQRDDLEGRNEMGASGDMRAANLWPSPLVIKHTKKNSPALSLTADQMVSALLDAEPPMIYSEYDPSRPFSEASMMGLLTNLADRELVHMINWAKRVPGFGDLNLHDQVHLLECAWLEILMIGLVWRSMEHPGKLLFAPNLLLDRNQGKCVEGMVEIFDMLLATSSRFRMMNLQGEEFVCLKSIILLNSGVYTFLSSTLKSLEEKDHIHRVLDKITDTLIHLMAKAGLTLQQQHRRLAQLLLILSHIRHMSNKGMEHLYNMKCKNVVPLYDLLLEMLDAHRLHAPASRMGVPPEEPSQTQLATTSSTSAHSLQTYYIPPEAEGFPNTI
Estrogen receptor beta (Homo sapiens), sequence (Q92731 whole entry, looked up, the tested form may be a part): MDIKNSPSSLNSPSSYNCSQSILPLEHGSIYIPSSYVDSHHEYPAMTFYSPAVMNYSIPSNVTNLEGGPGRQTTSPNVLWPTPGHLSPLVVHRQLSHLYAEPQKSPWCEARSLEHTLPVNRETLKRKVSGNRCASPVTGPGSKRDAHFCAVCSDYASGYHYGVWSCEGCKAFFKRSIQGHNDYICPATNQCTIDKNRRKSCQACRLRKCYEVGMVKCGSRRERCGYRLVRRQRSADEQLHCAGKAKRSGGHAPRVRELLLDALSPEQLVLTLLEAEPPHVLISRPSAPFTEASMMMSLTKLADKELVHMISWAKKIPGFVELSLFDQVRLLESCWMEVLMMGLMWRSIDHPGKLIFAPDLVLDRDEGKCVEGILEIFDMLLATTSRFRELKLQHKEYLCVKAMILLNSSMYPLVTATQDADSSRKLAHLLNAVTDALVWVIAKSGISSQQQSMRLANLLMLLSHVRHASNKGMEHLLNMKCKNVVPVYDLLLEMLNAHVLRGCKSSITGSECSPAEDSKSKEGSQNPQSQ
Peroxisome proliferator-activated receptor gamma (Homo sapiens), sequence (P37231 whole entry, looked up): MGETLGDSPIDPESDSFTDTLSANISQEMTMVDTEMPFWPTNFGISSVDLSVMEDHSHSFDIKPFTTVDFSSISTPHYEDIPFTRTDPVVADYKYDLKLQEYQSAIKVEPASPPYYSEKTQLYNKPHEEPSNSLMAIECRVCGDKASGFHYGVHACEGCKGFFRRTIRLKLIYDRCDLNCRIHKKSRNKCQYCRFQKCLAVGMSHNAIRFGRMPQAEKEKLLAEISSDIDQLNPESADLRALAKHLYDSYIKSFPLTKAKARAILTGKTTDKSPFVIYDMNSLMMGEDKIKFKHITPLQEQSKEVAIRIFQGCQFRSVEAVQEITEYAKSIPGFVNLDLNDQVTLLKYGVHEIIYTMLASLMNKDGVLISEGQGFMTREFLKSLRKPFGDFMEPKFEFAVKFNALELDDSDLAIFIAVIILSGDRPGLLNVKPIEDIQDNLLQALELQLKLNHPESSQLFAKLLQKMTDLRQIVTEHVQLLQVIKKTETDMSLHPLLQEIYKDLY
Agonist Androgen Response Element (ARE), AR (gene 367), sequence (P10275 whole entry, looked up): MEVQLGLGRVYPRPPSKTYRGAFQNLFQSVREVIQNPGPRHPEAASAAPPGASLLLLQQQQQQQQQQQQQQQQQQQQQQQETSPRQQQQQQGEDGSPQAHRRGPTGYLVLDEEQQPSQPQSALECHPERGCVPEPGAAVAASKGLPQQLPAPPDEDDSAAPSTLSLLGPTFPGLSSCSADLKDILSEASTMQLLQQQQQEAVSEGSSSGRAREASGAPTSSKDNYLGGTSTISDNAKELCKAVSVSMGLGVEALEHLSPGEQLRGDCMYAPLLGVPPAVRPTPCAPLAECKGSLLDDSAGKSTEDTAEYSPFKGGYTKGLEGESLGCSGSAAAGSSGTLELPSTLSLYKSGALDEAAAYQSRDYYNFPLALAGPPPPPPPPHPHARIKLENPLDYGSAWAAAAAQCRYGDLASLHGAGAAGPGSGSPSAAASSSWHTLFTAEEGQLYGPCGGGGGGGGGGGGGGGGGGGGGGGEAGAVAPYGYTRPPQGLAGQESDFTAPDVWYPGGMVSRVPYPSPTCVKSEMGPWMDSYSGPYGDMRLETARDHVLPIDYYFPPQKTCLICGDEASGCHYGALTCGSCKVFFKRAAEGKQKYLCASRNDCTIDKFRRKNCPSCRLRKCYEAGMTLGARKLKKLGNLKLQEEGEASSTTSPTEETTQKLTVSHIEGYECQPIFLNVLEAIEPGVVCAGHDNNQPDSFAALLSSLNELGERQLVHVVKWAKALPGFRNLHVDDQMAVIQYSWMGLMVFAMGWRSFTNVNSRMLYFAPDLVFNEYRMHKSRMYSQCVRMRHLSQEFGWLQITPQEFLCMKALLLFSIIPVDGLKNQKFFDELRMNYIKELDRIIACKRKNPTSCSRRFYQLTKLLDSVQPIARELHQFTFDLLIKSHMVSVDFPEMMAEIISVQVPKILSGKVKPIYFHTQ
Estrogen receptor (Homo sapiens), sequence (P03372 whole entry, looked up): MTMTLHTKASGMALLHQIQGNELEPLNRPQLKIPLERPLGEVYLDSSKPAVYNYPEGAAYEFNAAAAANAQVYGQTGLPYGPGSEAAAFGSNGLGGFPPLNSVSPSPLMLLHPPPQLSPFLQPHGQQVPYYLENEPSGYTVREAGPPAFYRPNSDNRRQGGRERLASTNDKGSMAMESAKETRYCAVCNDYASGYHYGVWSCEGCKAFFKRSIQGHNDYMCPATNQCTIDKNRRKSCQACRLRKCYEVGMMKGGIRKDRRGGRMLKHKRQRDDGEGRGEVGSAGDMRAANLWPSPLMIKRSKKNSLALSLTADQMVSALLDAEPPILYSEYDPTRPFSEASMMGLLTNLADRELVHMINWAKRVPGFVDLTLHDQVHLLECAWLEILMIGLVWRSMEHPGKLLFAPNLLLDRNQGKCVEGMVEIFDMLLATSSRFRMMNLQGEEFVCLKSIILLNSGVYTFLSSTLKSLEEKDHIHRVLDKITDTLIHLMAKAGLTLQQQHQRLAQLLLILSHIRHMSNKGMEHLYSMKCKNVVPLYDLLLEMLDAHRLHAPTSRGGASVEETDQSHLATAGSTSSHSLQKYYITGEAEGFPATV
Bile acid receptor (Homo sapiens), sequence (Q96RI1 whole entry, looked up, the tested form may be a part): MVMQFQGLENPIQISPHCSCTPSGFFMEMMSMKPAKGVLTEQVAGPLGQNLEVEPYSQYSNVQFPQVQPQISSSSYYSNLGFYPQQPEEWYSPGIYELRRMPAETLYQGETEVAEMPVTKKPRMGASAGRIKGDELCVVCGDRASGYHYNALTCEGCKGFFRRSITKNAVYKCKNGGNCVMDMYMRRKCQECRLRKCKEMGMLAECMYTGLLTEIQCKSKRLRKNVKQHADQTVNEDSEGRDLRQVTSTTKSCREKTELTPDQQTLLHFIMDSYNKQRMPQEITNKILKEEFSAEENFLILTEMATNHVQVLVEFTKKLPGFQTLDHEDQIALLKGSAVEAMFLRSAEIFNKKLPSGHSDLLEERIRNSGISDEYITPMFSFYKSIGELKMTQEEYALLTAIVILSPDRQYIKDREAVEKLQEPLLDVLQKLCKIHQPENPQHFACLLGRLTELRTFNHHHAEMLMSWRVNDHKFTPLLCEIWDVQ
human Norepinephrine Transporter (NET), SLC6A2 (gene 6530), sequence (P23975 whole entry, looked up): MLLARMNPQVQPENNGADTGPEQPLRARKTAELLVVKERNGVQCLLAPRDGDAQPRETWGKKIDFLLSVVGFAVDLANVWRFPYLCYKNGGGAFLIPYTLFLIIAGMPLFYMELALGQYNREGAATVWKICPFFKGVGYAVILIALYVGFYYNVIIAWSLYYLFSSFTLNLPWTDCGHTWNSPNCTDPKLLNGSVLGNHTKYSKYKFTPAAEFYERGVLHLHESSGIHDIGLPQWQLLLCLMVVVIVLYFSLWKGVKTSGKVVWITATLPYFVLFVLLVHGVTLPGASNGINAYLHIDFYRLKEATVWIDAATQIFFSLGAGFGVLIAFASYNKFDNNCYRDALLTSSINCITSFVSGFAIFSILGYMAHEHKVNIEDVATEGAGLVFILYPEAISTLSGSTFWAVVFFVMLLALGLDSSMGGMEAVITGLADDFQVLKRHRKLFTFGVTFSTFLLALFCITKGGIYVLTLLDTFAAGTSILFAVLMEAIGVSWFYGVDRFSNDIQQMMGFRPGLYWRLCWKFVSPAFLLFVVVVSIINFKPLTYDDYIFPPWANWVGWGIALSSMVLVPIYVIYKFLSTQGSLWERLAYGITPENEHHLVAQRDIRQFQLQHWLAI

As to `ClC(Cl)=C(c1ccc(Cl)cc1)c1ccc(Cl)cc1`, the compound was classed as inactive in test [1], in test [2], in test [3], in test [7], in test [8] and in [9]. Further, the AC50 is 11.8 µM (active) in test [3]; 85 µM (active) and 83.5 µM (active) and 85.1 µM (active) in test [4]; 93 µM (active) and 84.9 µM (active) and 88.2 µM (active) in test [5]; 78.3 µM (active) [middle of 4 runs] in [6]; 79.2 µM (active) and 79.5 µM (active) and 80 µM (active) in [7].

Consider `CCCCCCOC(=O)c1ccccc1C(=O)OCCCCCC`, for which the result in test [1], in test [2], in [3], in [6], in test [7] and in [8] was inactive. Also, the call in test [9] and in [10] was inactive.

For `CC(C)(O)C(=O)Nc1ccc([N+](=O)[O-])c(C(F)(F)F)c1`, the AC50 in test [1] was 2.7 µM (active). The call in test [1], in test [11], in test [12], in test [2], in [3] and in test [6] was inactive. For the same compound, in test [7], the compound was called inactive.

Turning to `CCCCCCCCCC[N+](C)(C)CCCCCCCCCC`, the AC50 in test [13] is 1.46 µM (active); in [1] it was 5.55 µM (active); in test [2], 17.1 µM (active); in test [3] it was 16.1 µM (active). The call in [4], in test [5], in [8] and in [9] was inactive.

For the compound `Cc1ccc(O)c(C)c1`, in test [13], the AC50 was 11.5 µM (active). Also, the outcome in [12], in [2], in test [3], in test [6], in test [7] and in [8] was inactive. The result in [9], in test [14], in [15], in [16], in test [10] and in [17] was inactive. Further, the compound was classed as inactive in [18] and in test [19].

Consider `NS(=O)(=O)C(F)(F)C(F)(F)C(F)(F)C(F)(F)C(F)(F)C(F)(F)C(F)(F)C(F)(F)F`, for which the result in [1], in test [11], in [12], in [6], in [7] and in [8] was inactive. In addition, the compound was called inactive in test [9], in test [14], in test [15], in test [16], in test [20] and in [10]. For the same compound, the compound was classed as inactive in [17], in test [18] and in [19]. The AC50 is 42 µM (active) in [2]; 23.7 µM (active) in test [3]; 79.1 µM (active) in test [4]; 84.4 µM (active) in [5]; 83.3 µM (active) in test [6].

Regarding `CCCCCCCCOC(=O)c1ccccc1C(=O)OCCCCCCCC`, the call in [1], in test [12], in [2], in test [3], in test [4] and in test [5] was inactive. In addition, the compound was called inactive in [6], in test [7], in test [8] and in test [9].

As to `CC(c1ccc(O)cc1)(c1ccc(O)cc1)c1ccc(O)cc1`, the results for the AC50 in test [1], in test [2] and in test [3] were 0.768 µM (active), 3.62 µM (active) and 2.96 µM (active), respectively. The compound was called inactive in [6], in test [8] and in test [9].

Values taken from PubChem BioAssay (EPA / NIEHS).
